Consider 47 compounds from publication PMC4336329 (PLoS ONE, 2015).

Among all 310,000 compounds or so, about 2,200 (0.71%) showed an effect of 50% or more. The effect is printed as a negative number. This is one part of a sample in which strong results are shown more often than they occur.

Sequence of human ether-à-go-go-related gene (hERG) potassium channel (Q12809 whole entry, looked up): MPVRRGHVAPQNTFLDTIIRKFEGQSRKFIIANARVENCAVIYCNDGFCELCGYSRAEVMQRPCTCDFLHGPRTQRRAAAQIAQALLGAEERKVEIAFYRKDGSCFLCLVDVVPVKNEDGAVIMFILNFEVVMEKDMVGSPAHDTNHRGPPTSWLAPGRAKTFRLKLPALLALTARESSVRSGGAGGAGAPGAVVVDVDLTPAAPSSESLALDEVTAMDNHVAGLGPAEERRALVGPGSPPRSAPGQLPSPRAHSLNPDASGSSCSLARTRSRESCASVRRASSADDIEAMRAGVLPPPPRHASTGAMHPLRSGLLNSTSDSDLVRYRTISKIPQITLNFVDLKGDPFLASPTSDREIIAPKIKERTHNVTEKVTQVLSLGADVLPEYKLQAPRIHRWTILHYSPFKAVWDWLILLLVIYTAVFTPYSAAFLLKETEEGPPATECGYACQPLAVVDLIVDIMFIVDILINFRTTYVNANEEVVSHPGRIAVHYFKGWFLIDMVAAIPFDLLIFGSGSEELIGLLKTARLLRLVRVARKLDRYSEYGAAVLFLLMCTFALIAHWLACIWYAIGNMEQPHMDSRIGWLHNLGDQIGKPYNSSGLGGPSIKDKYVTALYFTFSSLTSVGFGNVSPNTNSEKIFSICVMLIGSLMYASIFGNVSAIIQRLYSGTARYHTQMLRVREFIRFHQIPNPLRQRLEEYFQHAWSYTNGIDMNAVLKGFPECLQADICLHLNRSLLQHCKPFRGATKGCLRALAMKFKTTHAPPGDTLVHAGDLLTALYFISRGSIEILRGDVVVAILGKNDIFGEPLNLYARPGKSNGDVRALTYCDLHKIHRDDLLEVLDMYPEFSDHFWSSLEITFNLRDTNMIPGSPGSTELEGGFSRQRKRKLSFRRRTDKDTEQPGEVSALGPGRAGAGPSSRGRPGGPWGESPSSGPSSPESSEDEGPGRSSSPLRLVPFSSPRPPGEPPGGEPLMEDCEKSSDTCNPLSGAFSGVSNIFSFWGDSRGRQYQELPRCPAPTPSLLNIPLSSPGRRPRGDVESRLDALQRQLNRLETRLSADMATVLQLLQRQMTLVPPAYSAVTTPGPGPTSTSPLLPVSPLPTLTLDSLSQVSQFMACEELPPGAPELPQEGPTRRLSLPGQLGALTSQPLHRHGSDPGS

This experiment has as its target human ether-à-go-go-related gene (hERG) potassium channel (human, UniProt Q12809). In words: primary screen, population patch clamp on CHO cells stably expressing hERG; higher = less effect of the substance.
`Cc1cccc(NS(=O)(=O)c2ccc(C(=O)NCC(C)(C)N3CCOCC3)cc2)c1C`: the “hERG current change (%, negative = inhibition) at 1uM” value is recorded as -6.55%.
`Cc1ccc(S(=O)(=O)N2CCOCC2)cc1C(=O)N1CCC(Cc2ccccc2)CC1`: the “hERG current change (%, negative = inhibition) at 1uM” value is 11.2%.
The result for `COc1ccc(CCN(C)C/C=C/c2ccccc2)cc1OC` reads -43.3%; that for `CCN(CC)CCCNC(=O)c1sc2nc(-c3ccc(F)cc3)cn2c1C`, -55.5%.
Next, `Cc1cccn2c(=O)c3cc(C#N)c(=NC(=O)c4cccs4)n(CC(C)C)c3nc12`: 7.98%; `CC(C)N(C)CCOC(=O)/C=C/c1ccccc1.Cl`: 12%.
Next, `CCCOc1ccc(C(=O)N2CCN(c3ccc(NC(=O)CC)cc3Cl)CC2)cc1`: -58.7%; `CCN(CC(=O)NCc1ccc(F)cc1)C(=O)c1ccc(Cl)cc1`: -2.66%.
On to `CC(=O)Nc1ccc(C(=O)Nc2nc(-c3cc(C)n(Cc4ccccc4)c3C)cs2)cc1`, for which the “hERG current change (%, negative = inhibition) at 1uM” value came out at 11.3%.
The result for `CCOC(=O)C(=CNNc1c(C)csc1C(=O)OC)C(=O)OCC` reads 16.7%; that for `CCC(C(=O)NN1C(=O)c2ccccc2C1=O)c1ccccc1` (centres unmarked), 13.8%.
As for `Cl.Nc1nc(-c2ccc3c(c2)OCCO3)cs1`, the “hERG current change (%, negative = inhibition) at 1uM” value came to 14.3%.
Next, `COc1ccc(NC(=O)CCN2CCN(C/C=C/c3ccccc3)CC2)cc1`: -37.8%; `O=C(NCCc1ccccc1)/C(=C\c1ccc([N+](=O)[O-])cc1)NC(=O)c1ccco1`: -59%.
The result for `CCc1nc(SCC(=O)NCc2ccc(F)cc2)c2c(=O)n(C)c(=O)n(C)c2n1` reads 11.2%; that for `C/C(=N\NC(=O)CN1CCN(Cc2ccc(C)cc2)CC1)c1ccncc1`, -77.9%.
The result for `CCOC(=O)C1(CCOc2ccccc2)CCN(Cc2ccc(O)c(Cl)c2)CC1` reads -2.25%; that for `Cc1ccc(NC(=O)CCN2CCN(C)CC2)cc1.Cl`, 14.9%; that for `Cc1ccc(S(=O)(=O)Nc2cccc(/C=C/C(=O)O)c2)cc1`, 17%.
Turning to `OC(COCc1ccc(Cl)cc1)CN1CCN(CC(O)COCc2ccc(Cl)cc2)CC1` (centres unmarked), the “hERG current change (%, negative = inhibition) at 1uM” value is on record as -67.5%.
The result for `CCC(=O)Nc1ccc2c(c1)nc(CCN1CCC(C)CC1)n2C` reads 12.3%.
The result for `CCOC(=O)c1oc2ccccc2c1CN1CCCCC1.Cl` reads -9.66%.
The result for `CCOC(=O)C1CCN(C(=O)CCc2c(C)nc3cc(-c4ccc(OC)cc4OC)nn3c2C)CC1` reads -10.6%.
In the case of `COCCCn1c(SCC(=O)NCc2ccccc2)nc2ccccc2c1=O`, the “hERG current change (%, negative = inhibition) at 1uM” value is recorded as -8.03%.
Next, `O=C(c1cncc(Br)c1)N1CCN(c2ccc([N+](=O)[O-])cc2)CC1`: -62.2%.
Next, `COC(=O)C1=CN(Cc2ccccc2)C=C(C(=O)OC)C1c1ccc(O)c(OC)c1`: 17.4%.
Next, `O=C(CCN1CCN(c2ccc(Cl)cc2)CC1)Nc1ccccc1F`: 5.25%; `O=C(O)C(=O)O.c1ccc(-c2ccc(OCCCNC3CCCC3)cc2)cc1`: -54.9%; `Cl.O=C1Cc2ccccc2Sc2cc(OCCCN3CCCCC3)ccc21`: -29.1%.
Turning to `CCOC(=O)C(C)(C)N(Cc1ccc(Cl)cc1)S(=O)(=O)c1ccc(Cl)c([N+](=O)[O-])c1`, the “hERG current change (%, negative = inhibition) at 1uM” value worked out at 13.2%.
On to `N#CCCSc1ncnc2c1oc1ccccc12`, for which the “hERG current change (%, negative = inhibition) at 1uM” value was 4.55%.
Next, `Nc1c(Sc2ccccc2)c(=O)[nH]c(=O)n1Cc1ccccc1`: -13.3%; `O=C(CCC(=O)N1CCOc2ccccc21)NCCCN1CCN(Cc2ccccc2)CC1`: -41.9%; `COc1ccc(/C=N\NC(=O)c2ccccc2F)cc1COc1ccc(F)cc1`: 16.6%.
Consider `COc1ccc(N/C=C/C(=O)c2ccccc2)cc1`, for which the “hERG current change (%, negative = inhibition) at 1uM” value was 11%.
The result for `CCOC(=O)C1(CC2CCCCO2)CCN(Cc2cc(F)ccc2-n2cccn2)CC1` (centres unmarked) reads -14.9%; that for `c1csc(CNc2nc3ccccc3n2CCN2CCOCC2)c1`, -9.4%; that for `O=C(CCn1c(=O)[nH]c2ccccc2c1=O)N1CCN(c2ccc(Cl)cc2)CC1`, -4.13%.
Next, `Cc1cccn2c(=O)c3cc(C(=O)NCC4CCCO4)c(=N)n(CCc4ccccc4)c3nc12` (centres unmarked): -84.4%.
Next, `COc1ccc(OCc2n(CC(=O)OC3CC(C)CCC3C(C)C)c3ccccc3[n+]2C)cc1.[Cl-]` (centres unmarked): -45.5%.
As for `CC(=O)NCCOc1ccc(C(=O)O)cc1`, the “hERG current change (%, negative = inhibition) at 1uM” value is 6.2%.
Next, `CCCn1c2ccccc2c2cnn(CC(=O)NC3CCCCC3)c(=O)c21`: 10.5%; `COc1ccc(CC(=O)NCC2CCCN(Cc3cccc(C(F)(F)F)c3)C2)cc1` (centres unmarked): 5.75%.
Consider `O=C(COC(=O)c1ccc2ncsc2c1)Nc1cc([N+](=O)[O-])ccc1Cl`, for which the “hERG current change (%, negative = inhibition) at 1uM” value is recorded as 7.27%.
The result for `Cl.O=C(CCN1CCN(C/C=C/c2ccccc2)CC1)Nc1ccccc1Cl` reads -47.6%.
`O=C(Nc1ccccc1C(=O)N1CCCCC1)c1ccc(Cl)cc1Cl`: the “hERG current change (%, negative = inhibition) at 1uM” value is recorded as -79.6%.
Next, `O=C1C=C(O)C(n2cncn2)C(c2ccc(F)cc2)C1` (centres unmarked): -9.66%.
